Compound activity (PubChem)
CHRM1 PAM = human CHRM1 positive allosteric modulation; P11229; CHO-K1 hM1, Fluo-8 calcium fluorescence, ACh EC20; 0% = ACh EC20, 100% = maximal ACh; activation, % at 3 µM; 360,000 compounds, 0.088% hits; in the data active = activation above about 19%, passing the limit was not always enough
Target sequence (P11229 whole entry, looked up): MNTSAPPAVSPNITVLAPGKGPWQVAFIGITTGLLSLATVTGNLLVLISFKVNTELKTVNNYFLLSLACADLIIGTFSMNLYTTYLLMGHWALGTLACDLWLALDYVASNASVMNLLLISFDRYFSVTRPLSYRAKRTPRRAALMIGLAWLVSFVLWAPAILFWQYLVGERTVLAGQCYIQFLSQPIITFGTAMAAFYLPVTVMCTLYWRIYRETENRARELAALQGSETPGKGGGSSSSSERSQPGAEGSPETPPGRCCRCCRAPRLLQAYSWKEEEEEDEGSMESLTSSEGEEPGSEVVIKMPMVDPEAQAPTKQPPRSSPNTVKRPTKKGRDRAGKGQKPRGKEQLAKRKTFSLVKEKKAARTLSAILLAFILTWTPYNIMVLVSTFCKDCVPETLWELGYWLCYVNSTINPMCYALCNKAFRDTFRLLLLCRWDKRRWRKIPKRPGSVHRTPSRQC
CHO-K1 Ca antag = counter-screen for M1 antagonists: effect in parental CHO-K1 cells; ATP-induced calcium, Fluo-8 fluorescence; inhibition, % at 3 µM; 360,000 compounds, 0.6% hits; AID 602250;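 active = inhibition above a per-plate cutoff, the plate's mean sample inhibition plus 3 SD, cut at about 24% in these data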
M1 PAM parental = M1 PAM counterscreen hit in parental CHO-K1 cells. ATP EC20, Fluo-8 calcium fluorescence; 0% at ATP EC20, 100% at ATP max. activation, % at 3 µM. 360,000 compounds, 0.02% hits. AID 602247;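 active = activation above the run cutoff, the mean activation of all test compounds plus 3 SD, cut at about 40% in these data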;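 note: peak over basal fluorescence ratio in a 140 s read after ATP addition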
M1 ag = agonists of human M1 muscarinic receptor. CHO-K1 hM1, Fluo-8 calcium fluorescence, agonist mode; 0% DMSO, 100% acetylcholine EC100. AID 588814. 360,000 compounds, 0.33% hits. P11229. activation, % at 3 µM;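 active = activation above the run's mean compound activation plus 3 SD, cut at about 16% in these data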;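 note: peak over basal fluorescence ratio within a 140 s kinetic read after compound addition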
CHO-K1 Ca ag = counter-screen for M1 agonists: effect in parental CHO-K1 cells. activation, % at 3 µM. Fluo-8 calcium fluorescence; scaled to maximal ATP response, vehicle zero. 360,000 compounds, 0.48% hits; in the data active = activation above about 15%;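 note: untransfected CHO-K1 host cells lacking M1 receptor as counterscreen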
M1 antag = antagonists of human M1 muscarinic receptor; CHO-K1 hM1, Fluo-8 calcium fluorescence, ACh EC80 antagonist; inhibition, % at 3 µM; 360,000 compounds, 1.3% hits; AID 588852;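 active = percent inhibition above its own plate's cutoff, namely the mean of that plate's compound wells plus 3 SD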;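 note: peak over basal fluorescence ratio during 140 s after agonist addition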
Numbers stand for hits; – = inactive. A selection: hits, their analogues and other compounds. The true share with any hit is near 2.3%.

SMILES	CHRM1 PAM	CHO-K1 Ca antag	M1 PAM parental	M1 ag	CHO-K1 Ca ag	M1 antag
CCN(C[C@H]1N[C@@](Cc2ccccc2)(C(=O)OC)[C@H]2C(=O)N(C)C(=O)[C@@H]12)S(=O)(=O)c1ccc(C(F)(F)F)cc1	–	–	–	–	–	41.4
Cc1cccc2sc(NNC(=O)c3cc(-c4cccs4)nc4ccccc34)nc12	–	–	–	–	–	–
O=C(O)c1cccc2c1/C(=N/O)c1ccccc1-2	28.7	–	–	–	–	–
COc1ccc(CCNc2ncnc3cc(OC)c(OC)cc23)cc1OC	–	–	–	–	16.2	–
NC(N)=NCC(O)CN(c1ccccc1)c1ccccc1 (stereo not drawn)	–	–	–	–	–	–
CCN(Cc1ccccc1)C(=O)COC(=O)Cc1c[nH]c2ccccc12	–	25	–	–	–	–
CC(C)(C)OC(=O)C[C@@H]1C/C=C\C[C@H](CC(=O)N(CCO)Cc2ccccc2)C(=O)NCCOC1=O	–	–	–	–	–	–
Cc1ccc(Oc2ccc(OCC(=O)Nc3ccncc3)cc2)cc1	–	–	–	–	–	40.3
O=C1c2cccc3cccc(c23)C(=O)N1CCCc1n[nH]c(=S)n1-c1ccccc1	–	–	–	–	–	31
OC(C#CCN1CCOCC1)(c1ccccc1)C1CC1 (stereo not drawn)	–	–	–	–	–	–
O=C(NCc1ccco1)/C(=C/C=C\c1ccccc1)NC(=O)c1ccc(Br)o1	–	–	–	–	18	–
CC(C)Cn1c(N)c(C(=O)COC(=O)CCc2nc3ccccc3s2)c(=O)n(C)c1=O	–	–	–	–	15	–
CN(C)C(CNc1ncnc2sccc12)c1ccccc1 (stereo not drawn)	–	–	–	–	–	47.1
O=C(O)CC1(CC(=O)Nc2nccs2)CCCCC1	–	–	–	–	–	–
CC(C)(C)n1nnnc1C(c1ccccc1)N1CCN(C/C=C/c2ccccc2)CC1 (stereo not drawn)	–	–	–	–	–	63
COc1ccc(N2CCN(C(=O)CC(C)S(=O)(=O)c3ccc4c(c3)NC(=O)CO4)CC2)cc1 (stereo not drawn)	–	–	–	–	–	–
COCC1CCCN(Cc2nc(Cc3ccccc3)no2)C1 (stereo not drawn)	–	–	–	–	–	–
O=C(c1ccco1)N(CCC(c1ccccc1)c1ccco1)Cc1ccc(F)cc1 (stereo not drawn)	–	–	–	–	–	–
CN(C)c1ccc(C(=O)C=Cc2ccc([N+](=O)[O-])cc2)cc1	–	–	–	–	–	–
O=C(O)c1cn[nH]c1-c1cccc([N+](=O)[O-])c1	–	–	–	–	–	–
CCCCNC(=O)C1(C)CCN1C(=O)c1ccc(OC)c(C(F)(F)F)c1 (stereo not drawn)	–	–	–	–	–	–
COc1ccc(NC(C)=O)cc1NC(C)c1nc2sc(C)c(C)c2c(=O)[nH]1 (stereo not drawn)	–	–	–	–	16.7	–
COc1ccc(NS(=O)(=O)c2cccc(C(=O)NCC(c3ccccc3OC)N3CCCC3)c2)cc1 (stereo not drawn)	–	–	–	–	–	81.8
CCOC(=O)Cc1csc(NC(=O)Nc2cccs2)n1	–	–	–	–	16.2	–
Cc1cc(=O)[nH]c2nnc(-c3ccc(Cl)cc3)n12	–	–	–	–	–	–
SMILES	CHRM1 PAM	CHO-K1 Ca antag	M1 PAM parental	M1 ag	CHO-K1 Ca ag	M1 antag
OC(CN1CCN(C(c2ccccc2)c2ccccc2)CC1)c1ccc(Br)cc1 (stereo not drawn)	–	–	–	–	–	38
Cc1cc(NC(=O)COc2ccc3ccccc3c2Br)no1	–	–	–	–	–	–
CC1CCN(CCC(=O)N2CCCc3c2c(=O)oc2ccc(O)cc32)CC1	–	–	–	–	–	–
Cc1csc(/C(=N\O)c2csc(C)n2)n1	–	–	–	–	–	–
COc1ccc(Cn2c(-c3ccc(Br)cc3)c[n+]3ccccc23)cc1	–	–	–	–	–	41.6
CCCCN1CCC(CN2C(=S)NC[C@@H]2CC(C)C)CC1	–	–	–	–	–	–
S=c1nc(-c2cc(Cl)ccc2Cl)[nH][nH]1	–	26	–	–	–	–
COc1ccc(C(=O)/C=C/c2ccccc2)c(OC)c1	–	–	–	–	–	–
c1ccc(CC2CCN(C3=Nc4cccc5cccc3c45)CC2)cc1	–	–	–	–	–	72
CC(=O)NC(C)(c1ccccc1)c1nc(/C=C/c2ccccc2)cs1 (stereo not drawn)	–	–	–	–	–	–
Cc1ccc2nc(/C(C#N)=C\c3ccc(N4CCOCC4)o3)[nH]c2c1	–	–	–	31	–	–
CC(OC(=O)Cc1ccccc1[N+](=O)[O-])C(=O)NC(=O)NC1CCCCC1 (stereo not drawn)	–	–	–	–	–	–
CCN(CC)C(=O)c1ccc(COc2ccc(Cl)c(C)c2)o1	–	–	–	–	–	32
Cc1ccc(N2C(=O)CC(NNc3nc4ccccc4s3)C2=O)cc1 (stereo not drawn)	–	–	–	–	16.7	–
COCCNC(=O)c1ccc(N2CC3CC(C2)c2cccc(=O)n2C3)c(NC(=O)c2ccccc2Br)c1 (stereo not drawn)	–	–	–	22	–	–
COc1cc(/C=N/NC(=O)c2ccccn2)ccc1OC(=O)c1ccc(Br)cc1	–	–	–	–	–	–
COC(=O)C1=C(C)Nc2ncnn2C1c1ccc(OC(=O)c2ccccc2)cc1 (stereo not drawn)	–	–	–	–	–	–
Cc1cc(NC(=O)CS(=O)(=O)c2cn(Cc3ccccc3Cl)c3ccccc23)no1	–	–	–	–	–	–
COc1ccc(/C=C/C(=O)NNc2c(F)c(F)cc(F)c2F)cc1OC	–	25.0	–	–	–	–
CC(C)(C)S(=O)(=O)N1Cc2cc(=O)n(Cc3ccccc3)c(CCO)c2[C@H]1CCO	–	–	–	–	–	–
O=C(Nc1cc(Cl)cc(Cl)c1)c1cccnc1	–	–	–	–	18.0	–
CCOC(=O)[C@@H]1[C@H]2COc3cc(OC)ccc3[C@H]2N2C(=O)N(c3cccc(F)c3)C(=O)[C@@]12C	–	–	–	–	–	31
CCC(NC(=O)c1ccc2nc(Cc3ccc(OC)cc3)oc2c1)c1ccncc1 (stereo not drawn)	–	–	–	–	15	–
CCCCn1nnnc1C(c1ccccc1OC(F)(F)F)N1CCN(C/C=C/c2ccccc2)CC1 (stereo not drawn)	–	–	–	–	–	–
